Results filed as inconclusive are left out. Active and inactive are the calls of the source. Calls follow the shape of the dose curve; as a rule, active = well fitted cell-killing curve with a large enough effect in the repeat runs; inconclusive = weak or mixed curves; inactive = no such curve, though single readings can be large or run the other way. Non-standard residues stand in square brackets, D forms with d. Residues, ends and D or L forms follow the SMILES beside them. *: point of attachment. Sta = CC(C)C[C@H](N)[C@@H](O)CC(=O)O; Isovaleryl = CC(C)CC(=O)*
% is scaled to controls: 0 for no effect and ±100 for the full control effect.

The nature of this assay: qHTS assay to identify small molecule antagonists of the androgen receptor (AR) signaling pathway - cell viability counter screen (AID 743033; also: nearly all actives have a fitted effect of over 45% in size). The following applies: AR-bla HEK293 viability, CellTiter-Glo luminescence, 16 h; series mostly up to 58.5 µM; activity change, negative = cytotoxicity: at the top concentration. The source says:
National Center for Advancing Translational Sciences [NCATS]
NIH Chemical Genomics Center [NCGC]
U.S. Environmental Protection Agency [EPA]
National Institutes of Environmental Health Sciences [NIEHS]
National Toxicology Program [NTP]
U.S. Food and Drug Administration [FDA]
Androgen receptor (AR), a nuclear hormone receptor, plays a critical role in AR-dependent prostate cancer and other androgen related diseases. Endocrine disrupting chemicals (EDCs) and their interactions with steroid hormone receptors like AR may cause disruption of normal endocrine function as well as interfere with metabolic homeostasis, reproduction, developmental and behavioral functions. To identify the compounds that inhibit AR signaling, GeneBLAzer AR-UAS-bla-GripTite cell line (Invitrogen, Carlsbad, CA, USA) containing a beta-lactamase reporter gene under control of an Upstream Activator Sequence (UAS) stably integrated into HEK293 cells was used to screen the Tox21 10K compound library. The cytotoxicity of the Tox21 compound library against the AR-bla cell line was tested in parallel by measuring the cell viability using CellTiter-Glo assay in the same wells.
Tox21 Assay Protocol Summary:
AR-bla cells were dispensed at 2,000 cells/5 uL of assay medium per well into black wall/clear-bottom 1536-well plates using a Multidrop Combi (ThermoFisher Scientific, Waltham, MA) dispenser. After the assay plates were incubated at a 37C and 5% CO2 for 4 hr, 23 nL of compounds dissolved in DMSO, positive controls or DMSO only was transferred to the assay plate by a Pintool station (Kalypsys, San Diego, CA), followed by addition of 1 uL of agonist (R1881) in culture medium using a Bioraptr Flying Reagent Dispenser (FRD) workstation (Beckman Coulter, Indianapolis, IN, USA). The plates were incubated at a 37C and 5% CO2 for 16 h. After 1 uL of LiveBLAzerTM B/G FRET substrate was added using a Bioraptr FRD, the plates were incubated at room temperature for 2 h and fluorescence intensity was measured by an Envision plate reader (PerkinElmer, Shelton, CT). For cell viability readout that measures cytotoxicity, 4 ul/well of CellTiter-Glo reagent was added into the assay plates using a Bioraptr FRD. After 30 min incubation at room temperature, the luminescence intensity in the plates was measured using a ViewLux (PerkinElmer) plate reader.
In the case of `BrCCOc1ccccc1`, the “activity change, negative = cytotoxicity” value was 2.75% [at 78.9 µM] (inactive). The same measure, in the same setting: then `O=c1[nH]c(=O)c2cn[nH]c2[nH]1`, with 0.995% (inactive); and `CCCCCCCCCCCBr`, with -1.15% (inactive). The same measure, in the same setting: to `CC(CC(=O)Cl)CC(C)(C)C` (stereo not given) belongs 3.14% [at 78.9 µM] (inactive); to `CC(C)(C)NCC(O)COc1cccc2c1CCC(=O)N2` (stereo not given), -5.6% [at 27 µM] (inactive). As for `CC/C=C/CCCCCCCCCCOC(C)=O`, the “activity change, negative = cytotoxicity” value was 0.235% (inactive). In the case of `COC(C)(C)CC(C)=O`, the “activity change, negative = cytotoxicity” value is -0.382% (inactive). The same measure, in the same setting: then `CC/C=C\CCOC(=O)c1ccccc1`, with -1.46% (inactive); and `CCC(=O)OCCOc1ccccc1`, with 3.37% (inactive); and `N=C(N)S(=O)O`, with -0.207% (inactive). As to `O=Cc1ccccc1S(=O)(=O)O`, the “activity change, negative = cytotoxicity” value is 0.753% (inactive). On the same count and under the same terms, then `O=C[C@@H](O)[C@H](O)[C@H](O)CO`, with 8.08% (inactive); and `C=CC(=O)OCC[N+](C)(C)C`, with -8.36% [at 78.9 µM] (inactive). As to `CCCCN(CCCC)CCCCCCN(CCCC)CCCC`, the “activity change, negative = cytotoxicity” value was 0.0014% (inactive). The same measure, in the same setting: to `C=CCN(CC=C)CC=C` belongs 1.8% (inactive).

Consider `CCOC(=O)[C@H](CCc1ccccc1)N[C@H]1CS[C@H](c2cccs2)CN(CC(=O)O)C1=O`, for which the “activity change, negative = cytotoxicity” value was -0.982% (inactive). Still for that read-out and setting: to `Cc1ccc2cccnc2c1` belongs -13.3% (inactive).

For `CC(C)OC(=O)C(C(=O)OC(C)C)=C1SC=CS1`, the “activity change, negative = cytotoxicity” value is 2.23% (inactive). As for `C/C=C(\C)C=O`, the “activity change, negative = cytotoxicity” value was 10.3% [at 78.9 µM] (inactive).

With `CNC(C)=O`, the “activity change, negative = cytotoxicity” value is 4.5% (inactive).

For `C[C@]12C=CC(=O)C=C1[C@@H](F)C[C@@H]1[C@@H]2[C@@H](O)C[C@@]2(C)[C@H]1CC[C@]2(O)C(=O)CO`, the result was inactive. For `CC(C)=CCC/C(C)=C\C#N`, the “activity change, negative = cytotoxicity” value is 1.01% (inactive). For the compound `C[C@@H]1CC[C@@]2(OC1)O[C@H]1C[C@H]3[C@@H]4CC[C@H]5C[C@@H](O)CC[C@]5(C)[C@H]4CC(=O)[C@]3(C)[C@H]1[C@@H]2C`, the “activity change, negative = cytotoxicity” value was 13.9% [at 27 µM] (inactive). With `CCc1ccc(CC)cc1`, the “activity change, negative = cytotoxicity” value is 4.07% [at 78.9 µM] (inactive). Turning to `CCCCCCCCCCCC(C)=O`, the “activity change, negative = cytotoxicity” value was 2.71% (inactive). Still for that read-out and setting: to `Clc1cc(Cl)c(Cl)c(Cl)c1Cl` belongs 1.38% (inactive).

In the case of `CC(=O)c1c(C)cc(C(C)(C)C)cc1C`, the “activity change, negative = cytotoxicity” value was -0.194% (inactive). On the same count and under the same terms, then `CCCCN1C(=O)c2ccccc2C1=O`, with -27.9% [at 78.9 µM] (inactive).

In the case of `CC(C)CC(=O)N[C@H](C(=O)N[C@H](C(=O)N[C@@H](CC(C)C)[C@@H](O)CC(=O)N[C@@H](C)C(=O)N[C@@H](CC(C)C)[C@@H](O)CC(=O)O)C(C)C)C(C)C` (Isovaleryl-VV[Sta]A[Sta]-OH), the “activity change, negative = cytotoxicity” value is 3.77% (inactive). As to `N#CC1(N)CCCCC1`, the “activity change, negative = cytotoxicity” value is -0.614% [at 78.9 µM] (inactive). Same read-out and setting: to `NNC(=O)CCCCC(=O)NN` belongs 9.87% (inactive); to `C=COCCCCO`, 0.544% (inactive); to `CCCC[O][Al]([O]CCCC)[O]CCCC`, 22.9% (inactive). The same measure, in the same setting: then `O=CN1CCCCC1`, with -0.531% (inactive); and `CN1C(CCl)Nc2cc(Cl)c(S(N)(=O)=O)cc2S1(=O)=O` (stereo not given), with 13.7% (inactive); and `COc1ccc(Cl)cc1C`, with -4.05% [at 78.9 µM] (inactive). In the case of `CC(CN1CC(=O)NC(=O)C1)N1CC(=O)NC(=O)C1` (stereo not given), the “activity change, negative = cytotoxicity” value is -0.179% (inactive).

Regarding `COC(=O)c1ccccc1Cl`, the “activity change, negative = cytotoxicity” value was 4.3% (inactive). In the case of `C/C(=N\O)c1ccc(OCC(=O)N2CCCCC2)cc1`, the “activity change, negative = cytotoxicity” value was -25.7% (inactive). Take `C=C(C)C(=O)OCCCC`: the “activity change, negative = cytotoxicity” value is -2.01% [at 78.9 µM] (inactive).

These data come from PubChem BioAssay (Tox21).
